Measurements as given in publication PMC7862700, “An all-to-all approach to the identification of sequence-specific readers for epigenetic DNA modifications on cytosine”.

How the values were obtained:
Assay in all cases: DAPPL (digital affinity profiling via proximity ligation, sequencing); 10 mM Tris-HCl pH 7.5, 50 mM NaCl, 1 mM DTT, 4% glycerol, room temperature, 30 min; GST-TFs on glutathione beads, 16-mer random dsDNA library, 0.1% formaldehyde crosslink after washing; high values mean tight binding
Details in all cases: protein: recombinant; tags: N-terminal GST; dsDNA, one strand shown
ETV5 = ETV5 (Homo sapiens, UniProt P41161 1-510)
In short: (§1)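 Human transcription factors carrying a GST fusion were produced in yeast, bound to glutathione beads, tagged with DNA barcodes and pooled together with a tag-only sample. Each pool was held with 200 nmole of a random double-stranded 16-mer DNA library in Tris/NaCl/DTT/glycerol buffer for 30 min at room temperature, then washed, crosslinked in 0.1% formaldehyde, proximity-ligated with BsaI/T4 ligase (1 h, 37 °C), PCR-amplified and sequenced on an Illumina NextSeq500. Binding signal is the read frequency of each hexamer for a given factor divided by its frequency in the tag-only sample.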

SPIC = target: T1, SPIC (Homo sapiens, UniProt Q8N5J4 1-248)
T1 sequence: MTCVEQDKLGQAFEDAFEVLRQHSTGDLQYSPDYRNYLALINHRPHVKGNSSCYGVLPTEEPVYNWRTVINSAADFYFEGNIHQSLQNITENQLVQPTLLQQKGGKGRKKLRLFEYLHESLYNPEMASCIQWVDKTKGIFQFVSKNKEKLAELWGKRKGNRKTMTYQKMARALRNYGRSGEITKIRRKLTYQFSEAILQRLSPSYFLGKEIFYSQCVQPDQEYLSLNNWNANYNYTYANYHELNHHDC
In short: as §1

ELF4 = ELF4 (Homo sapiens, UniProt Q99607 1-663)
In short: as §1

ETV1 = ETV1 (Homo sapiens, UniProt P50549 1-477)
In short: as §1

ERF = target: T2, ERF (Homo sapiens, UniProt P50548 1-548)
T2 sequence: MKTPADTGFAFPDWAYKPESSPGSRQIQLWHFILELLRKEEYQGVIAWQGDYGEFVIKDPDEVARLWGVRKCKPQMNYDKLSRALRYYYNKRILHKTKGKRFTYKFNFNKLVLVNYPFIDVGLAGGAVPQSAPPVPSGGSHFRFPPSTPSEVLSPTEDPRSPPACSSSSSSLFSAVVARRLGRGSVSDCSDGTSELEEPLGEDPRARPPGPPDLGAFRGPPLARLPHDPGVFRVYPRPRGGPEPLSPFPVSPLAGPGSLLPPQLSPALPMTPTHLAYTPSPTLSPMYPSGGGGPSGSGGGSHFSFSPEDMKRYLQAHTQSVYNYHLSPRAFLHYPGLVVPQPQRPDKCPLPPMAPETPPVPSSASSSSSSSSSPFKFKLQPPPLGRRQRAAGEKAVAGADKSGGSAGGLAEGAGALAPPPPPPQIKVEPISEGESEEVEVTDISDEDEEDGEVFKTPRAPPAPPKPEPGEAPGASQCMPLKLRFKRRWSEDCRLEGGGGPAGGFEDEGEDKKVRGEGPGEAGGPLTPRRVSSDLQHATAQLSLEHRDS
In short: as §1

ETV3L = target: T3, ETV3L (Homo sapiens, UniProt Q6ZN32 1-361)
T3 sequence: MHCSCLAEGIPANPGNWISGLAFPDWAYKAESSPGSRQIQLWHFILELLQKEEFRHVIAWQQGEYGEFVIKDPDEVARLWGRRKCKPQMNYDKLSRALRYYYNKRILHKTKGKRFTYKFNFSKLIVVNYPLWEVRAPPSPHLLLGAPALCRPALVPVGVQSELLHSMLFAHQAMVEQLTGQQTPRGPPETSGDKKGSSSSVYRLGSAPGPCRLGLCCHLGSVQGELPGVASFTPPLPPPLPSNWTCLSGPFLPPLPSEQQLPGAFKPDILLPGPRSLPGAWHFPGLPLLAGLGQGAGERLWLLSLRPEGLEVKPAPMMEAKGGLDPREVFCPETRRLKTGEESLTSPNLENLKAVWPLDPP
In short: as §1

ETS2 = target: T4, ETS2 (Homo sapiens, UniProt P15036 1-469)
T4 sequence: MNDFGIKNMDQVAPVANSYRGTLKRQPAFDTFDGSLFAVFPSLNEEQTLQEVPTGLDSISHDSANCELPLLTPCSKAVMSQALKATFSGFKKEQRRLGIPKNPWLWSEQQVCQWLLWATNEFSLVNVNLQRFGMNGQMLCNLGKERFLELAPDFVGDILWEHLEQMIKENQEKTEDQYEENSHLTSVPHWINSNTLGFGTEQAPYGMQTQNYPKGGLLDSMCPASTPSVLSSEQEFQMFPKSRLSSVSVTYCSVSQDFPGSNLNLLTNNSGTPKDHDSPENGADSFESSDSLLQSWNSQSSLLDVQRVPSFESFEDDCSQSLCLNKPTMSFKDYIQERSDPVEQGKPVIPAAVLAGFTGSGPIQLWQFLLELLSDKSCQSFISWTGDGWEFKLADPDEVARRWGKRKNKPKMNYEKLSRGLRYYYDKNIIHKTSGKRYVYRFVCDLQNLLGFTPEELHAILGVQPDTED
In short: as §1

SPDEF = target: T5, SPDEF (Homo sapiens, UniProt O95238 1-335)
T5 sequence: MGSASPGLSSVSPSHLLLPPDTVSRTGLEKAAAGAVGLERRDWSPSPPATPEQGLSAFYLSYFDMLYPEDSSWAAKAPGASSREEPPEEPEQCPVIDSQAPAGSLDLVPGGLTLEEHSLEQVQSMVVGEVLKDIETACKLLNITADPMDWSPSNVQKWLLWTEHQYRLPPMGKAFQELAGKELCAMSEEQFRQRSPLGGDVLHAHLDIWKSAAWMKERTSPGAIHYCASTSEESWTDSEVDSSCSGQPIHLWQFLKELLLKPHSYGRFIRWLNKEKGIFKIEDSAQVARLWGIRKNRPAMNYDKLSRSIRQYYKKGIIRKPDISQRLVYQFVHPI
In short: as §1

ETV3 = target: T6, ETV3 (Homo sapiens, UniProt P41162-2 1-143)
T6 sequence: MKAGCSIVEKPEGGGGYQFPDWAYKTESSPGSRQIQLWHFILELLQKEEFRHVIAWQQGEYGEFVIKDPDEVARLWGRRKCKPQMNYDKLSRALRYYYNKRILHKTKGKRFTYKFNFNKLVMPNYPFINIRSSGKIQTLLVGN
In short: as §1

ETV6 = ETV6 (Homo sapiens, UniProt P41212 1-452)
In short: as §1

ELF4, sequence (Q99607 whole entry): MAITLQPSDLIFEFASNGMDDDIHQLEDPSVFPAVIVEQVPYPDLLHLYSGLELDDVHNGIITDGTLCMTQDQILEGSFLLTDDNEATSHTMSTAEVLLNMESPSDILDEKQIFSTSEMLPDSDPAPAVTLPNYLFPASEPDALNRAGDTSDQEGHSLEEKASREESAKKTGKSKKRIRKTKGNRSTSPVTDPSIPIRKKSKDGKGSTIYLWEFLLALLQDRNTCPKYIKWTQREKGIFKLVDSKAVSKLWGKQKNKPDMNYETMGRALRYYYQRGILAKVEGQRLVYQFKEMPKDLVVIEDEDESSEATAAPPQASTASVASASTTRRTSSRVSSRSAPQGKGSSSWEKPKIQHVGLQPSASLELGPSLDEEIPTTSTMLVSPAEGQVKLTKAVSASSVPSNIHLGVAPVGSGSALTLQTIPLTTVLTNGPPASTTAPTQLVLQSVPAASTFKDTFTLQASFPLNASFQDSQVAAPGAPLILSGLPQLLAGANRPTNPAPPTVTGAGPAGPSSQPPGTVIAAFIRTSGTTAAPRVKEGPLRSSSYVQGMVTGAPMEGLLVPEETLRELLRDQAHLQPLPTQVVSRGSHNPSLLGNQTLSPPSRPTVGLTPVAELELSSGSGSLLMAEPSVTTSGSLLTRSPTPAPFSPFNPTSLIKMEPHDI
ETV1, sequence (P50549 whole entry): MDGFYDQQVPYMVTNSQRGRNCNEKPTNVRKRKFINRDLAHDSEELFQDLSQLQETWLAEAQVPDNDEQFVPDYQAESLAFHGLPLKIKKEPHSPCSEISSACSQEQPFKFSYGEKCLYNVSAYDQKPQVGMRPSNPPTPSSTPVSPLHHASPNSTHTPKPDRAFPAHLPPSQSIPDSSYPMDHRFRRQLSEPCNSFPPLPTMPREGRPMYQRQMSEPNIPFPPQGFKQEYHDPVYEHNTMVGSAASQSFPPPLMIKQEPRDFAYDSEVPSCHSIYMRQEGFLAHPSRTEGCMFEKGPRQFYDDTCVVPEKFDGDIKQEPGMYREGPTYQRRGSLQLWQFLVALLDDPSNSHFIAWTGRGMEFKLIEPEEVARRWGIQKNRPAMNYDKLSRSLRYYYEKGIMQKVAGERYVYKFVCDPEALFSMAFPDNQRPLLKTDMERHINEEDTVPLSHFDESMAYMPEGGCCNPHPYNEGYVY
ETV6, sequence (P41212 whole entry): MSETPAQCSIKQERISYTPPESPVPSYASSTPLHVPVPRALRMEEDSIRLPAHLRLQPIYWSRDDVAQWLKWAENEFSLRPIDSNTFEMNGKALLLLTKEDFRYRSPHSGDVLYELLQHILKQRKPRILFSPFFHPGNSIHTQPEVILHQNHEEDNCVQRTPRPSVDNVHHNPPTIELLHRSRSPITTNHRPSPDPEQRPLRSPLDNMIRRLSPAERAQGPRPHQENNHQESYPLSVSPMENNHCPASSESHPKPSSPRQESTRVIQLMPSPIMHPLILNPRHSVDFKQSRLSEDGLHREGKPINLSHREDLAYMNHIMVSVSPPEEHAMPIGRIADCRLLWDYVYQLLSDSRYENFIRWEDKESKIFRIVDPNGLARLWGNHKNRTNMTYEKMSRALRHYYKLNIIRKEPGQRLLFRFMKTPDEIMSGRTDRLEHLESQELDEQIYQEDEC
ETV5, sequence (P41161 whole entry, the tested form may be a part): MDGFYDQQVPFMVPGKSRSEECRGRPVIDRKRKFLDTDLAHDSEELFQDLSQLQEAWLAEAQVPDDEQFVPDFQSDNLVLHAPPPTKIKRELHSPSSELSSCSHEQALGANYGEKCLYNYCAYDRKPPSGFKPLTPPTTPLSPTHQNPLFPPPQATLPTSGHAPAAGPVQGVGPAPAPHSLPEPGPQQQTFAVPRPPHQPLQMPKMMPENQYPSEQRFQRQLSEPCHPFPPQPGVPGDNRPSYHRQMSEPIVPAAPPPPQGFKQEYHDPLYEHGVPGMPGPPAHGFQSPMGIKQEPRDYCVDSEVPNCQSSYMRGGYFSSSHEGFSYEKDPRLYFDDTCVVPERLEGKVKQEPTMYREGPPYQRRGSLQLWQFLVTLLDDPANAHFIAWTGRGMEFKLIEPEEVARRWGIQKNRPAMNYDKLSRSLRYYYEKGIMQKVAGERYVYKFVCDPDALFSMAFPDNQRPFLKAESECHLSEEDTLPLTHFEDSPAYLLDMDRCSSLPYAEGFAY

Sequence: GTCTAC
- binding signal (ETV5): 1.11 fold enrichment (6-mer frequency, TF over GST control)
- binding signal (SPIC): 1.1 fold enrichment (6-mer frequency, TF over GST control)
- binding signal (ELF4): 1.09 fold enrichment (6-mer frequency, TF over GST control)
- binding signal (ETV1): 1.19 fold enrichment (6-mer frequency, TF over GST control)
- binding signal (ERF): 1.07 fold enrichment (6-mer frequency, TF over GST control)
- binding signal (ETV3L): 1.26 fold enrichment (6-mer frequency, TF over GST control)
- binding signal (ETS2): 1.13 fold enrichment (6-mer frequency, TF over GST control)
- binding signal (SPDEF): 1.11 fold enrichment (6-mer frequency, TF over GST control)
- binding signal (ETV3): 1.06 fold enrichment (6-mer frequency, TF over GST control)
- binding signal (ETV6): 1 fold enrichment (6-mer frequency, TF over GST control)
